39 molecules from PubChem BioAssay AID1645849 (National Center for Advancing Translational Sciences (NCATS), 2021) can be followed below.

Results filed as inconclusive are left out. The source made the active and inactive calls. Calls come from the whole dose curve; as a rule, active = well fitted inhibition curve with a large enough effect in the repeat runs; inconclusive = weak or mixed curves; inactive = no such curve, though single readings can be large or run the other way.

The nature of this test: Comparison of Janus kinase inhibitors to block the type I interferon pathway in human skeletal muscle cells: JAK inhibition assay. Conditions: IFN pathway HiBiT reporter; series mostly up to 45.9 µM. From the text:
Assay Submitter: Travis B. Kinder Ph.D.
National Center for Advancing Translational Sciences (NCATS)
The family of Janus kinases (JAK1, JAK2, JAK3, TYK2) mediate signal transduction from cytokine receptors through phosphorylation and activation of intracellular signaling pathways and transcription factors. Small molecule antagonists of JAKs (jakinibs) have been developed with varying selectivity for the use in malignancies and immune regulation. […] We have assayed a library of 48 jakinibs for their ability to inhibit the JAK1/TYK2-dependent type I interferon (IFN) - major histocompatibility complex (MHC) class I pathway in human skeletal muscle cells genome-engineered to fuse a pro-luminescent HiBiT peptide to endogenous MHC class I.
The assay utilized CRISPR/Cas9 genome-engineered immortalized human myoblasts, C25cl48, where a pro-luminescent reporter HiBit was fused to the C-terminus of endogenous MHC class I allele HLA-B*08:01 (HLA-B HiBit myoblasts) (Kinder et al., 2020). HiBit is an 11 amino acid fragment of NanoLuc luminescent reporter (Promega Corporation), and when complexed to the larger LgBit fragment, the reconstituted enzyme produces light in the presence of furimazine substrate. Briefly, HLA-B HiBit myoblasts were plated into 1536-well plates, treated with 4.0 ng/ml human IFN-beta and 48 jakinibs in an 11-point, 1:3 titration with a high final concentration of 46 uM. After 24 hrs of treatment, cells were assayed by Nano-Glo HiBiT Lytic Detection System (Promega) and luminescence measured by a ViewLux 1430 Ultra HTS (Perkin Elmer).
Kinder TB, Dranchak PK, Inglese J. High-Throughput Screening to Identify Inhibitors of the Type I Interferon-Major Histocompatibility Complex Class I Pathway in Skeletal Muscle. ACS Chem Biol. 2020 Jul 17;15(7):1974-1986. doi: 10.1021/acschembio.0c00343
PROTOCOL TABLE (as described by Inglese et al., 2007)
SEQUENCE No. (e.g., 1, 2, 3, etc.); PARAMETER (e.g., Cells, Incubation, Reagent, etc.); VALUE; DESCRIPTION
1a; Cells; 5 uL; Seed 250 cells/well with a Multidrop Combi (Thermo Scientific) into two Greiner 1536 well white/solid bottom, high base, TC plates (789173-F) in 5 ul/well of growth medium (GM) without dexamethasone into columns 1+2
1b; Cells; 5 uL; Seed 250 cells/well with a Multidrop Combi (Thermo Scientific) into two Greiner 1536 well white/solid bottom, high base, TC plates (789173-F) in 5 ul/well of GM without dexamethasone + 4 ng/ml IFN-beta into columns 3 - 48. Add metal lids with gas-exchange holes
2; Incubate; 30 min; Incubate at 37C, 5% CO2, 95% RH
3; Compounds; 23 nl; Transfer DMSO control and library compounds in DMSO with Pin Tool (Wako)
4; Incubate; 24 hrs; Incubate at 37C, 5% CO2, 95% RH
5; Dispense; 2.5 ul; Add HiBit lytic reagent with a BioRAPTR FRD (Beckman Coulter)
6; Incubate; 10 min; Incubate in the dark at ambient temperature for lysis
7; Detector; 5 sec; Measure luminescence with ViewLux 1430 Ultra HTS (Perkin Elmer). Settings: Exposure = 5 sec, Gain = High, Speed = Slow, Binning = 2X
NOTES (numbers refer to sequence above)
1; HLA-B HiBit myoblasts cultured in GM - 4:1 ratio DMEM Glutamax (Thermo Fisher, 10566) : M199 (Thermo Fisher, 11150), 10% FBS (Hyclone Standard), 1% Pen/Strep, 50 ug/ml fetuin, 10 ng/ml hEGF, 1 ng/ml bhFGF, 10 ug/ml insulin, 0.4 ug/ml dexamethasone (supplements from Promocell, C-39360). […] Recombinant human IFN-beta (Peprotech, 300-02BC) was reconstituted in water, diluted in GM, and aliquots stored at -80C until day of use.
3; Control plate contained DMSO in columns 1 and 4, digitonin (Sigma, D141) cytotoxicity control in DMSO at 20 mM in column 2, and ruxolitinib (Selleckchem, S1378) inhibitor control in DMSO 16-point, 1:2 titration, high concentration = 17 mM in column 3. Digitonin and ruxolitinib stocks were reconstituted at 20 and 50 mM in DMSO and aliquots stored at -20C. Forty-eight compounds were added in an 11-point, 1:3 titration with a high final concentration of 46 uM by Pintool (Wako) from one library plates and one DMSO control plate
[…]
A general note: HiBiT is a short tag that completes a luciferase, so light tracks the accessible tagged protein.
`Cc1cc(Nc2nc(N[C@@H](C)c3ncc(F)cn3)ncc2Cl)n[nH]1`: the Potency was 1.47 µM (active).
In the case of `Cc1cc(Nc2nc(N[C@@H](C)c3ccc(F)cc3)c(C#N)cc2F)n[nH]1` it was 1.08 µM (active); in that of `C[C@@H]1CCN(C(=O)CC#N)C[C@@H]1N(C)c1ncnc2[nH]ccc12`, 2.16 µM (active).
In the case of `CC(C)(C)c1nc2c3cc[nH]c(=O)c3c3cc(F)ccc3c2[nH]1` it was 1.26 µM (active); in that of `NC(=O)c1cnc2[nH]ccc2c1NC1C2CC3C[C@H]1CC(O)(C3)C2` (some centres undefined), 1.72 µM (active).
Regarding `CCS(=O)(=O)N1CCN(c2ccc(Nc3ncc(C(N)=O)c(NC4CC4)n3)cc2)CC1`, the Potency was 0.93 µM (active).
In the case of `Cc1cnc(Nc2ccc(OCCN3CCCC3)cc2)nc1Nc1cccc(S(=O)(=O)NC(C)(C)C)c1` it was 3.56 µM (active).
Then `CN1CCN(c2cccc(Nc3nc4c(-c5ccc(S(C)(=O)=O)cc5)cccn4n3)c2)CC1`, with 3.06 µM (active); and `N#CC[C@H](C1CCCC1)n1cc(-c2ncnc3[nH]ccc23)cn1`, with 0.861 µM (active); and `CC(=O)Nc1cc(Oc2ccc3c(nc(Nc4ccc(F)cc4F)n3C)c2C)ccn1`, with 0.37 µM (active).
Turning to `Cc1oncc1C(=O)Nc1ccc(C(F)(F)F)cc1`, the Potency was 17.2 µM (active).
Then `O=C(Nc1ccnc(NC(=O)C2CC2)c1)c1c(Cl)cccc1Cl`, with 4.48 µM (active); and `Cc1cc(Nc2cc(NC(=O)c3c(Cl)cccc3Cl)ccn2)nc(N)n1`, with 2.16 µM (active).
For `COc1nsc(NC(=O)N2C[C@H]3CC(N(C)c4ncnc5[nH]ccc45)C[C@H]3C2)n1` (some centres undefined), the Potency is 0.432 µM (active).
Then `CCCS(=O)(=O)NC1CC(N(C)c2ncnc3[nH]ccc23)C1` (centres undefined), with 3.7 µM (active).
Then `O=C(Nc1nc2cccc(-c3ccc(CN4CCS(=O)(=O)CC4)cc3)n2n1)C1CC1`, with 15.3 µM (active).
Then `COc1cc2ncnc(Nc3ccc(O)cc3)c2cc1OC`, with “inactive”; and `CC[C@@](C)(Nc1ccnc(-c2c[nH]c3ncccc23)n1)C(=O)NCC(F)(F)F`, with 8.29 µM (active).
On to `N#CCC1(n2cc(-c3ncnc4[nH]ccc34)cn2)CN(C2CCN(C(=O)c3ccnc(C(F)(F)F)c3F)CC2)C1`, for which the Potency was 0.861 µM (active).
Then `Cc1cnc(Nc2cccc(CN3CCOCC3)c2)nc1Nc1cccc(S(=O)(=O)NC(C)(C)C)c1`, with 10 µM (active); and `C1=C/COCc2cc(ccc2OCCN2CCCC2)Nc2nccc(n2)-c2cccc(c2)COC/1`, with 2.16 µM (active); and `Cc1cc(Nc2cc(CN3CCOCC3)c3nc(C)c(Cc4ccc(Cl)cc4F)n3n2)n[nH]1`, with 14.2 µM (active).
In the case of `CC1(C)CN(C(=O)c2ccc(-c3cccc4nc(NC(=O)C5CC5)nn34)cc2)C1`, the Potency is 7.67 µM (active).
Then `Cn1cc(Nc2nccc(N3C[C@H]4CC[C@@H](C3)N4C(=O)[C@@H]3CC3(F)F)n2)cn1`, with 3.56 µM (active); and `C=CC(=O)N1C[C@H](Nc2ncnc3[nH]ccc23)CC[C@@H]1C`, with “inactive”; and `Cc1cnc(Nc2ccc(N3CCN(C)CC3)cc2)nc1Nc1cccc(S(=O)(=O)NC(C)(C)C)c1`, with 2.43 µM (active).
In the case of `CC[C@@H]1CN(C(=O)NCC(F)(F)F)C[C@@H]1c1cnc2cnc3[nH]ccc3n12` it was 0.33 µM (active).
As to `CN(C)c1ccc(Nc2nc(N)n(C(=O)c3c(F)cccc3F)n2)cc1`, the Potency is 6.58 µM (active).
Then `Fc1cc(-c2cccc3ncc(-c4cnn(C5CCNCC5)c4)nc23)cc(F)c1CN1CCOCC1`, with 17.9 µM (active); and `CCC[C@H](NC(=O)/C(C#N)=C/c1cccc(Br)n1)c1ccccc1`, with 7.39 µM (active); and `C[C@@]12O[C@@H](C[C@]1(O)CO)n1c3ccccc3c3c4c(c5c6ccccc6n2c5c31)CNC4=O`, with 0.415 µM (active).
Take `NC(=O)c1nc(-c2c(F)cccc2Cl)oc1Nc1ccc(C(=O)N2CCOCC2)cc1`: the Potency was 5.23 µM (active).
Then `CNS(=O)(=O)CC1CCC(N(C)c2ncnc3[nH]ccc23)CC1` (centres undefined), with 4.66 µM (active); and `[2H]C([2H])([2H])NC(=O)c1nnc(NC(=O)C2CC2)cc1Nc1cccc(-c2ncn(C)n2)c1OC`, with 0.0711 µM (active).
Then `N#CCNC(=O)c1ccc(-c2ccnc(Nc3ccc(N4CCOCC4)cc3)n2)cc1`, with 4.48 µM (active).
As to `N#C/C(=C\c1ccc(O)c(O)c1)C(=O)NCc1ccccc1`, the Potency result was “inactive”.
For `CC(C)N(CCC(=O)c1ccc2ccccc2c1)Cc1ccccc1`, the Potency was 14.2 µM (active).
Then `Cc1cnc(Nc2ccc(CN3CCOCC3)cc2)nc1Nc1cccc(S(=O)(=O)NC(C)(C)C)c1`, with 5.43 µM (active).
Take `CCS(=O)(=O)N1CC(CC#N)(n2cc(-c3ncnc4[nH]ccc34)cn2)C1`: the Potency is 1.31 µM (active).
